Results: PubChem BioAssay (NCATS)
Results filed as inconclusive are left out. A call without a number means that no potency is given here. Active and inactive are the calls of the source. Calls follow the shape of the dose curve; as a rule, active = well fitted inhibition curve with a large enough effect; inconclusive = small, poorly fitted or top-dose-only effect; inactive = no such curve, though single readings can be large or run the other way.

Experiment: qHTS assay for measurement of the activity of small molecule inhibitors on Zika virus induced Caspase-3 activity in human iPSC derived neural progenitor cells (hNPCs) (AID 1224857); also: nearly all actives have a fitted effect of over 65% in size
Conditions: hNPCs ZIKV-induced caspase-3/7, Caspase-Glo luminescence, 6 h; series mostly up to 45.7 µM
Procedure, shortened: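 Values are percent inhibition of virus-induced caspase-3/7 signal, scaled between uninfected cells and ZIKV-infected cells. Infection used 2 FFU/cell for 6 h after 1 h compound exposure.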

Row | Compound | Potency
1 | OC(CCN1CCCCC1)(c1ccccc1)C1CC2C=CC1C2 (stereo not drawn) | inactive
2 | COc1cc(Nc2ncc3c(n2)-c2ccc(Cl)cc2C(c2c(F)cccc2OC)=NC3)ccc1C(=O)O | inactive
3 | O=C(c1cc(Cc2n[nH]c(=O)c3ccccc23)ccc1F)N1CCN(C(=O)C2CC2)CC1 | inactive

Experiment: qHTS assay for measurement of the activity of small molecule inhibitors on Zika virus induced Caspase-3 activity in human astrocytoma cells (AID 1224859)
Conditions: SNB-19 ZIKV-induced caspase-3/7, luminescence, 6 h; series mostly up to 45.7 µM
Procedure, shortened: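 Compound added 1 h pre-infection; ZIKV 2 FFU/cell on SNB-19 cells, 6 h, 37 C/5% CO2. Caspase-Glo 3/7 luminescence; values as % inhibition of ZIKV-induced caspase activity.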

Row | Compound | Potency
4 | CCOC(=O)N1CCC(=C2c3ccc(Cl)cc3CCc3cccnc32)CC1 | inactive
5 | Cc1cn[nH]c1 | inactive
6 | CN(C)c1ccc(C2Nc3ccc4ccccc4c3C3=C2C(=O)CC(C)(C)C3)cc1Br (stereo not drawn) | inactive
7 | c1ccc(-c2nn3c(c2-c2ccnc4cc(OCCN5CCOCC5)ccc24)CCC3)nc1 | inactive
8 | CC(=O)Oc1ccccc1C(=O)O | inactive
9 | CC(C[N+](C)(C)C)OC(N)=O (stereo not drawn) | inactive
10 | N[C@@H]1CONC1=O | inactive
11 | Nc1cccc(S(=O)(=O)N2CCCN(S(=O)(=O)c3ccc4c(c3)OCCO4)CC2)c1 | inactive
12 | CC(C=CC1=C(C)CCCC1(C)C)=CC=CC(C)=CC(=O)O | inactive
13 | O=C1CCCC2=C1C(c1[nH]ncc1Cl)N=C(Nc1nc3ccccc3o1)N2 (stereo not drawn) | inactive
14 | COCCNCCCn1c(C(=O)CF)c(-c2ccc(C)cc2)c2c(N)ncnc21 | inactive
15 | COc1ccc([C@@H]2CC(=O)c3c(O)cc(O[C@@H]4O[C@H](CO[C@@H]5O[C@@H](C)[C@H](O)[C@@H](O)[C@@H]5O)[C@@H](O)[C@H](O)[C@@H]4O)cc3O2)cc1O | inactive
16 | Cc1ccccc1C(C(=O)NC1CCCC1)N(C(=O)Cn1cnc2ccccc21)c1cccc(F)c1 (stereo not drawn) | inactive
17 | Cc1ccc(N(CC2=NCCN2)c2cccc(O)c2)cc1 | inactive
18 | NC(=O)c1cnccn1 | inactive
19 | CCn1c(-c2nonc2N)nc2c(C#CC(C)(C)O)ncc(OC[C@H]3CCCNC3)c21 | inactive
20 | C[C@]12CCC(=O)C=C1CC[C@@H]1[C@@H]2[C@@H](O)C[C@@]2(C)[C@H]1CC[C@]2(O)C(=O)CO | inactive
21 | CN[C@@H](C)C(=O)N[C@H]1CCCC[C@H]2CC[C@@H](C(=O)N[C@@H](c3ccccc3)c3cn(CCCCc4ccc(CCCCn5cc([C@@H](NC(=O)[C@@H]6CC[C@@H]7CCCC[C@H](NC(=O)[C@H](C)NC)C(=O)N76)c6ccccc6)nn5)cc4)nn3)N2C1=O | inactive
22 | C1COC(NC(C2CC2)C2CC2)=N1 | inactive

Row | Compound | Potency
23 | CCOc1ccc(Cc2cc([C@@H]3O[C@H](CO)[C@@H](O)[C@H](O)[C@@H]3O)ccc2Cl)cc1 | inactive
24 | Cn1cc(-c2ccc3nnc(C(F)(F)c4ccc5ncccc5c4)n3n2)cn1 | inactive
25 | Cc1ccc(NC(=O)c2cccc(C(C)(C)C#N)c2)cc1Nc1ccc2ncn(C)c(=O)c2c1 | inactive
26 | CN(C)c1ccc(Nc2nc(N)n(C(=O)c3c(F)cccc3F)n2)cc1 | inactive
27 | NC[C@H](O)c1ccc(O)c(O)c1 | inactive
28 | CC(C)(C)OC(=O)CN(Cc1ccc(Cl)cc1)Cc1ccc([N+](=O)[O-])s1 | inactive
29 | O=C(NOC[C@H](O)CO)c1ccc(F)c(F)c1Nc1ccc(I)cc1F | inactive
30 | COc1cc(Oc2ccnc3cc(OC)c(OC)cc23)ccc1NC(=O)NC(C)c1nccs1 (stereo not drawn) | inactive
31 | CCCc1nc2c(C)cc(-c3nc4ccccc4n3C)cc2n1Cc1ccc(-c2ccccc2C(=O)O)cc1 | inactive
32 | NCCc1ccc(O)c(O)c1 | inactive
33 | OC(CCN1CCCCC1)(c1ccccc1)C1CC2C=CC1C2 (stereo not drawn) | inactive
34 | Nc1ccc(S(=O)(=O)Nc2ccnn2-c2ccccc2)cc1 | inactive
35 | COc1ccc(-c2ccc3c(N4CCOC[C@H]4C)nc(N4CCOC[C@H]4C)nc3n2)cc1CO | inactive
36 | COc1cc(Nc2ncc3c(n2)-c2ccc(Cl)cc2C(c2c(F)cccc2OC)=NC3)ccc1C(=O)O | inactive
37 | O=C(c1cc(Cc2n[nH]c(=O)c3ccccc23)ccc1F)N1CCN(C(=O)C2CC2)CC1 | inactive
38 | CCOc1cc(C=C2C(=O)N(c3ccccc3)N=C2C)cc(Cl)c1OCC(=O)OC | inactive
39 | CC(C)(C)NCC(O)c1ccc(O)c(CO)c1 (stereo not drawn) | inactive
40 | Cn1cnc2c(F)c(Nc3ccc(Br)cc3Cl)c(C(=O)NOCCO)cc21 | inactive

Experiment: qHTS Screen of the MIPE 4.0 Collection Against Ewings Sarcoma (RDES) (AID 1259252); also: nearly all actives have a fitted effect of over 35% in size; also: potency is read from the fitted curve at half-maximal effect
Conditions: RD-ES Ewing sarcoma viability, CellTiter-Glo, 48 h; series mostly up to 45.8 µM
Procedure, shortened: (§1)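 Viability screen: 48 h incubation at 37C, 95% humidity, 5% CO2 with serially titrated compound, followed by CellTiter-Glo readout.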

Row | Compound | Potency
41 | CCOC(=O)N1CCC(=C2c3ccc(Cl)cc3CCc3cccnc32)CC1 | 26.4 µM (active)
42 | CC(=O)Oc1ccccc1C(=O)O | 8.33 µM (active)
43 | CC(C=CC1=C(C)CCCC1(C)C)=CC=CC(C)=CC(=O)O | 23.5 µM (active)
44 | NC[C@H](O)c1ccc(O)c(O)c1 | inactive
45 | CC(C)(C)OC(=O)CN(Cc1ccc(Cl)cc1)Cc1ccc([N+](=O)[O-])s1 | inactive
46 | O=C(NOC[C@H](O)CO)c1ccc(F)c(F)c1Nc1ccc(I)cc1F | 23.5 µM (active)
47 | NCCc1ccc(O)c(O)c1 | inactive
48 | Nc1ccc(S(=O)(=O)Nc2ccnn2-c2ccccc2)cc1 | inactive
49 | CC(C)(C)NCC(O)c1ccc(O)c(CO)c1 (stereo not drawn) | inactive

Experiment: qHTS Screen of the MIPE 4.0 Collection Against Ewings Sarcoma (TC71) (AID 1259253); also: nearly all actives have a fitted effect of over 40% in size; also: potency is read from the fitted curve at half-maximal effect
Conditions: TC71 Ewing sarcoma viability, CellTiter-Glo, 48 h; series mostly up to 45.8 µM
Procedure, shortened: as §1

Row | Compound | Potency
50 | CCOC(=O)N1CCC(=C2c3ccc(Cl)cc3CCc3cccnc32)CC1 | 26.4 µM (active)
51 | Cc1cn[nH]c1 | 0.0469 µM (active)
52 | c1ccc(-c2nn3c(c2-c2ccnc4cc(OCCN5CCOCC5)ccc24)CCC3)nc1 | 18.7 µM (active)
53 | CC(=O)Oc1ccccc1C(=O)O | 18.7 µM (active)
54 | CC(C[N+](C)(C)C)OC(N)=O (stereo not drawn) | inactive
55 | N[C@@H]1CONC1=O | inactive
56 | Nc1cccc(S(=O)(=O)N2CCCN(S(=O)(=O)c3ccc4c(c3)OCCO4)CC2)c1 | 16.6 µM (active)
57 | O=C1CCCC2=C1C(c1[nH]ncc1Cl)N=C(Nc1nc3ccccc3o1)N2 (stereo not drawn) | 10.5 µM (active)
58 | COCCNCCCn1c(C(=O)CF)c(-c2ccc(C)cc2)c2c(N)ncnc21 | 16.6 µM (active)
59 | Cc1ccc(N(CC2=NCCN2)c2cccc(O)c2)cc1 | 14.8 µM (active)
60 | NC(=O)c1cnccn1 | inactive
61 | CCn1c(-c2nonc2N)nc2c(C#CC(C)(C)O)ncc(OC[C@H]3CCCNC3)c21 | 18.7 µM (active)
62 | C1COC(NC(C2CC2)C2CC2)=N1 | inactive
63 | NC[C@H](O)c1ccc(O)c(O)c1 | inactive
64 | CC(C)(C)OC(=O)CN(Cc1ccc(Cl)cc1)Cc1ccc([N+](=O)[O-])s1 | 2.35 µM (active)
65 | NCCc1ccc(O)c(O)c1 | 16.6 µM (active)
66 | OC(CCN1CCCCC1)(c1ccccc1)C1CC2C=CC1C2 (stereo not drawn) | inactive
67 | Nc1ccc(S(=O)(=O)Nc2ccnn2-c2ccccc2)cc1 | inactive
68 | COc1ccc(-c2ccc3c(N4CCOC[C@H]4C)nc(N4CCOC[C@H]4C)nc3n2)cc1CO | 0.0332 µM (active)
69 | COc1cc(Nc2ncc3c(n2)-c2ccc(Cl)cc2C(c2c(F)cccc2OC)=NC3)ccc1C(=O)O | 1.87 µM (active)
70 | O=C(c1cc(Cc2n[nH]c(=O)c3ccccc23)ccc1F)N1CCN(C(=O)C2CC2)CC1 | 10.5 µM (active)
71 | CCOc1cc(C=C2C(=O)N(c3ccccc3)N=C2C)cc(Cl)c1OCC(=O)OC | inactive
72 | CC(C)(C)NCC(O)c1ccc(O)c(CO)c1 (stereo not drawn) | inactive
73 | Cn1cnc2c(F)c(Nc3ccc(Br)cc3Cl)c(C(=O)NOCCO)cc21 | 16.6 µM (active)
